Assay results reported in PubChem BioAssay (NCATS).
Values joined by “and” are separate entries in the source; they are usually repeats but may differ in a detail not shown here. Equal entries are not always repeated. Records with an inconclusive call do not appear. Entries that show only a call come without a potency. Active and inactive are the calls of the source. Calls come from the whole dose curve; as a rule, active = well fitted inhibition curve with a large enough effect; inconclusive = small, poorly fitted or top-dose-only effect; inactive = flat fitted curve, though single readings scatter.

What follows are molecules tested on CP265 (assay: qHTS profiling for inhibitors of Plasmodium falciparum proliferation (AID 504749; note: nearly all actives have a fitted effect of over 60% in size)). Details: P. falciparum in erythrocytes, SYBR Green DNA, 72 h; series mostly up to 28.7 µM.
Procedure, shortened: (§1)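 Three-day growth assay of blood-stage parasites in erythrocytes (0.3% parasitemia, 2.5% hematocrit) at 37 C, 5% CO2, quantified by SYBR Green DNA staining after overnight detergent lysis.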
Potency is the fitted concentration of half-maximal effect.

Row | Structure (SMILES) | Potency
1 | CCC1(c2ccccc2)CCC(=O)NC1=O (stereo not drawn) | inactive
2 | C[N+]1(CCC(C(N)=O)(c2ccccc2)c2ccccc2)CCCCC1 | inactive
3 | CCC(=O)O[C@H]1CC[C@H]2[C@@H]3CCC4=CC(=O)CC[C@]4(C)[C@H]3CC[C@]12C | inactive
4 | OC(c1ccccc1)(c1ccccc1)C1CCNCC1 | inactive
5 | CC(C)[N+](C)(CCC(C(N)=O)(c1ccccc1)c1ccccc1)C(C)C | inactive
6 | Cc1ncc2n1-c1ccc(Cl)cc1C(c1ccccc1F)=NC2 | inactive
7 | Cc1ccc(N=CN(C)C=Nc2ccc(C)cc2C)c(C)c1 | inactive
8 | CC(C)NCC(O)c1ccc(N)c(C#N)c1 (stereo not drawn) | inactive
9 | CNC(=O)Oc1cccc2ccccc12 | inactive
10 | CCNc1nc(Cl)nc(NCC)n1 | inactive
11 | CC[n+]1c(-c2ccccc2)c2cc(N)ccc2c2ccc(N)cc21 | 251 nM (active) and 794 nM (active)
12 | CCCCCCCCCCCC[N+](C)(C)CCOc1ccccc1 | 6.31 µM (active)
13 | CCOC(=O)NC(O)C(Cl)(Cl)Cl (stereo not drawn) | inactive
14 | CCN(Cc1ccc(Cl)nc1)/C(=C/[N+](=O)[O-])NC | inactive
15 | C[C@H]1C(=O)O[C@@H]2CCN3CC=C(COC(=O)[C@](C)(O)[C@]1(C)O)[C@H]23 | inactive
16 | Oc1c(Br)cc(Br)cc1Br | inactive

Row | Structure (SMILES) | Potency
17 | C[C@]12CC[C@H]3[C@@H](CC=C4C[C@@H](O)CC[C@@]43C)[C@@H]1CC[C@@H]2O | inactive
18 | COP(=O)(OC)C(O)C(Cl)(Cl)Cl (stereo not drawn) | inactive
19 | CCN(CC)C(C)C(=O)c1ccccc1 (stereo not drawn) | inactive
20 | COP(=O)(OC)OC=C(Cl)Cl | inactive
21 | CNC(=O)NC(O)C(Cl)(Cl)Cl (stereo not drawn) | inactive
22 | NC(=O)CN1CCCC1=O | inactive
23 | CCC1(CC)C(=O)NC(=O)NC1=O | inactive
24 | O=c1n(Cl)c(=O)n(Cl)c(=O)n1Cl | inactive
25 | CC(C)C(Br)C(=O)NC(N)=O (stereo not drawn) | inactive
26 | CN(C)C(=S)SSC(=S)N(C)C | 3.98 µM (active)
27 | COP(=S)(OC)Oc1ccc(Sc2ccc(OP(=S)(OC)OC)cc2)cc1 | inactive
28 | NCc1cccnc1 | inactive
29 | COc1ccc(C(=O)N2CCCC2=O)cc1 | inactive
30 | c1ccc2nc(N3CCNCC3)ccc2c1 | inactive
31 | CC(C)(C)OC(=O)c1ncn2c1[C@@H]1CCCN1C(=O)c1c(Br)cccc1-2 | inactive

These molecules were tested on CP266 in the same assay as above. Details: P. falciparum in erythrocytes, SYBR Green DNA, 72 h; series mostly up to 28.7 µM.
Procedure, shortened: as §1

Row | Structure (SMILES) | Potency
32 | CCC1(c2ccccc2)CCC(=O)NC1=O (stereo not drawn) | inactive
33 | C[N+]1(CCC(C(N)=O)(c2ccccc2)c2ccccc2)CCCCC1 | inactive
34 | CCC(=O)O[C@H]1CC[C@H]2[C@@H]3CCC4=CC(=O)CC[C@]4(C)[C@H]3CC[C@]12C | inactive
35 | OC(c1ccccc1)(c1ccccc1)C1CCNCC1 | inactive
36 | CC(C)[N+](C)(CCC(C(N)=O)(c1ccccc1)c1ccccc1)C(C)C | inactive
37 | Cc1ncc2n1-c1ccc(Cl)cc1C(c1ccccc1F)=NC2 | inactive
38 | Cc1ccc(N=CN(C)C=Nc2ccc(C)cc2C)c(C)c1 | inactive
39 | CC(C)NCC(O)c1ccc(N)c(C#N)c1 (stereo not drawn) | inactive
40 | CNC(=O)Oc1cccc2ccccc12 | inactive
41 | CCNc1nc(Cl)nc(NCC)n1 | inactive
42 | CC[n+]1c(-c2ccccc2)c2cc(N)ccc2c2ccc(N)cc21 | 301 nM (active) and 601 nM (active)
43 | CCCCCCCCCCCC[N+](C)(C)CCOc1ccccc1 | 15.1 µM (active)
44 | CCOC(=O)NC(O)C(Cl)(Cl)Cl (stereo not drawn) | inactive
45 | CCN(Cc1ccc(Cl)nc1)/C(=C/[N+](=O)[O-])NC | inactive
46 | C[C@H]1C(=O)O[C@@H]2CCN3CC=C(COC(=O)[C@](C)(O)[C@]1(C)O)[C@H]23 | inactive
47 | Oc1c(Br)cc(Br)cc1Br | inactive

Row | Structure (SMILES) | Potency
48 | C[C@]12CC[C@H]3[C@@H](CC=C4C[C@@H](O)CC[C@@]43C)[C@@H]1CC[C@@H]2O | inactive
49 | COP(=O)(OC)C(O)C(Cl)(Cl)Cl (stereo not drawn) | inactive
50 | CCN(CC)C(C)C(=O)c1ccccc1 (stereo not drawn) | inactive
51 | COP(=O)(OC)OC=C(Cl)Cl | inactive
52 | CNC(=O)NC(O)C(Cl)(Cl)Cl (stereo not drawn) | inactive
53 | NC(=O)CN1CCCC1=O | inactive
54 | CCC1(CC)C(=O)NC(=O)NC1=O | inactive
55 | O=c1n(Cl)c(=O)n(Cl)c(=O)n1Cl | inactive
56 | CC(C)C(Br)C(=O)NC(N)=O (stereo not drawn) | inactive
57 | CN(C)C(=S)SSC(=S)N(C)C | 4.78 µM (active)
58 | COP(=S)(OC)Oc1ccc(Sc2ccc(OP(=S)(OC)OC)cc2)cc1 | inactive
59 | NCc1cccnc1 | inactive
60 | COc1ccc(C(=O)N2CCCC2=O)cc1 | inactive
61 | c1ccc2nc(N3CCNCC3)ccc2c1 | inactive
62 | CC(C)(C)OC(=O)c1ncn2c1[C@@H]1CCCN1C(=O)c1c(Br)cccc1-2 | inactive

Each molecule was assayed on CP268 in the same assay as above. Details: P. falciparum in erythrocytes, SYBR Green DNA, 72 h; series mostly up to 28.7 µM.
Procedure, shortened: as §1

Row | Structure (SMILES) | Potency
63 | CCC1(c2ccccc2)CCC(=O)NC1=O (stereo not drawn) | inactive
64 | C[N+]1(CCC(C(N)=O)(c2ccccc2)c2ccccc2)CCCCC1 | inactive
65 | CCC(=O)O[C@H]1CC[C@H]2[C@@H]3CCC4=CC(=O)CC[C@]4(C)[C@H]3CC[C@]12C | inactive
66 | OC(c1ccccc1)(c1ccccc1)C1CCNCC1 | inactive
67 | CC(C)[N+](C)(CCC(C(N)=O)(c1ccccc1)c1ccccc1)C(C)C | inactive
68 | Cc1ncc2n1-c1ccc(Cl)cc1C(c1ccccc1F)=NC2 | inactive
69 | Cc1ccc(N=CN(C)C=Nc2ccc(C)cc2C)c(C)c1 | inactive
70 | CC(C)NCC(O)c1ccc(N)c(C#N)c1 (stereo not drawn) | inactive
71 | CNC(=O)Oc1cccc2ccccc12 | inactive
72 | CCNc1nc(Cl)nc(NCC)n1 | inactive
73 | CC[n+]1c(-c2ccccc2)c2cc(N)ccc2c2ccc(N)cc21 | 107 nM (active) and 379 nM (active)
74 | CCCCCCCCCCCC[N+](C)(C)CCOc1ccccc1 | 9.53 µM (active)
75 | CCOC(=O)NC(O)C(Cl)(Cl)Cl (stereo not drawn) | inactive
76 | CCN(Cc1ccc(Cl)nc1)/C(=C/[N+](=O)[O-])NC | inactive
77 | C[C@H]1C(=O)O[C@@H]2CCN3CC=C(COC(=O)[C@](C)(O)[C@]1(C)O)[C@H]23 | inactive
78 | Oc1c(Br)cc(Br)cc1Br | inactive

Row | Structure (SMILES) | Potency
79 | C[C@]12CC[C@H]3[C@@H](CC=C4C[C@@H](O)CC[C@@]43C)[C@@H]1CC[C@@H]2O | inactive
80 | COP(=O)(OC)C(O)C(Cl)(Cl)Cl (stereo not drawn) | inactive
81 | CCN(CC)C(C)C(=O)c1ccccc1 (stereo not drawn) | inactive
82 | COP(=O)(OC)OC=C(Cl)Cl | inactive
83 | CNC(=O)NC(O)C(Cl)(Cl)Cl (stereo not drawn) | inactive
84 | NC(=O)CN1CCCC1=O | inactive
85 | CCC1(CC)C(=O)NC(=O)NC1=O | inactive
86 | O=c1n(Cl)c(=O)n(Cl)c(=O)n1Cl | inactive
87 | CC(C)C(Br)C(=O)NC(N)=O (stereo not drawn) | inactive
88 | CN(C)C(=S)SSC(=S)N(C)C | 3.01 µM (active)
89 | COP(=S)(OC)Oc1ccc(Sc2ccc(OP(=S)(OC)OC)cc2)cc1 | inactive
90 | NCc1cccnc1 | inactive
91 | COc1ccc(C(=O)N2CCCC2=O)cc1 | inactive
92 | c1ccc2nc(N3CCNCC3)ccc2c1 | inactive
93 | CC(C)(C)OC(=O)c1ncn2c1[C@@H]1CCCN1C(=O)c1c(Br)cccc1-2 | inactive
